Assay results taken from PubChem BioAssay (Tox21).
“And” between values parts separate entries of the source, which are not always exact repeats. Identical values can stand only once. Results filed as inconclusive are left out. The source made the active and inactive calls. Unless noted, calls come from the whole dose curve; as a rule, active = well fitted curve in the direction sought with a large enough effect in the repeat runs; inconclusive = weak or mixed curves; inactive = no such curve, though single readings can be large; an effect the other way counts as inactive or inconclusive.

Columns and labels:
[1] = qHTS assay to identify small molecule antagonists of the estrogen related receptor (ERR) signaling pathway - cell viability counter screen (AID 1224818);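 note: viability measured after 17.5 h of compound exposure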
Method in brief: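 ERR reporter cells plated 6 h at 37 C/5% CO2, then compounds in DMSO pin-transferred and incubated 17.5 h at 37 C. Viability read as CellTiter-Fluor fluorescence after 30 min at 37 C.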

[2] = qHTS assay to identify small molecule antagonists of the estrogen related receptor (ERR) signaling pathway (AID 1224819;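 note: luminescence from an ERR-driven luciferase reporter measured with One-Glo reagent; nearly all actives have a fitted effect of over 50% in size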)
Method in brief: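 ERR reporter cells were plated at 2,000 cells/well and left 6 h at 37 C/5% CO2 before pin-tool transfer of compounds in DMSO. After 18 h at 37 C, One-Glo was added and luminescence was read 30 min later at room temperature.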

[3] = tested on: estrogen-related receptor alpha (ERRalpha) with PGC-1alpha coactivator, human; experiment: qHTS assay to identify small molecule antagonists of the estrogen related receptor signaling pathway with the pleiotropic PPARgamma coactivator (PGC) (AID 1224821; calls by dose curve;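 note: lower luminescence signal means antagonism of PGC/ERR signalling; nearly all actives have a fitted effect of over 50% in size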)
Method in brief: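 Quantitative HTS for antagonism: PGC/ERR cells received compounds after 6 h attachment and were incubated 18 h at 37 C, with luminescence (One-Glo) as the endpoint.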

[4] = qHTS assay to identify small molecule antagonists of the estrogen related receptor signaling pathway with the pleiotropic PPARgamma coactivator (PGC) cell viability counter screen (AID 1224822)
Method in brief: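 PGC/ERR cells were seeded at 2,000 cells/well, rested 6 h at 37 C/5% CO2, then given compounds in DMSO by pin tool and incubated 17.5 h at 37 C. Viability came from CellTiter-Fluor fluorescence after 30 min.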

[5] = qHTS assay to identify small molecule agonists of the estrogen related receptor signaling pathway with the pleiotropic PPARgamma coactivator (PGC) (AID 1224823)
Method in brief: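 Cell-based luciferase assay in the NTP-supplied PGC/ERR line, 2,000 cells/well; 18 h compound exposure at 37 C, luminescence after One-Glo.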

[6] = qHTS assay to identify small molecule agonists of the estrogen related receptor (ERR) signaling pathway (AID 1224820)
Method in brief: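 Quantitative HTS of the LOPAC library used NTP ERR reporter cells treated 18 h at 37 C. Signal is luminescence after One-Glo addition and a 30 min room-temperature incubation.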

[7] = qHTS assay to identify small molecule antagonists of the estrogen related receptor (ERR) signaling pathway from Tox21 library - cell viability counter screen (AID 1224834); note: nearly all actives have a fitted effect of over 30% in size
Method in brief: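 ERR reporter cells were plated 6 h before compound addition, then exposed to test compounds in DMSO for 17.5 h at 37 C. Viability was read as CellTiter-Fluor fluorescence after a 30-minute incubation at 37 C.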

[8] = qHTS assay to identify small molecule antagonists of the estrogen related receptor signaling pathway with the pleiotropic PPARgamma coactivator (PGC) from Tox21 10K library - cell viability counter screen (AID 1224840; active = well fitted cell-killing curve with a large enough effect in the repeat runs, not every such curve was filed as active; note: nearly all actives have a fitted effect of over 40% in size)
Method in brief: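 PGC/ERR cells were seeded at 2,000 cells/well and left 6 hours at 37 C/5% CO2 before pin-tool addition of compounds in DMSO. After 17.5 hours at 37 C, CellTiter-Fluor was added and fluorescence read 30 minutes later.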

[9] = qHTS assay to identify small molecule antagonists of the estrogen related receptor signaling pathway with the pleiotropic PPARgamma coactivator (PGC) from Tox21 10K library (AID 1224841; call rule not given here; note: actives are mostly falling curves and most rising ones were filed inactive; nearly all actives have a fitted effect of over 50% in size)
Method in brief: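 PGC/ERR reporter cells were seeded at 2,000 cells/well and held 6 hours at 37 C/5% CO2 before pin-tool addition of compounds in DMSO. After 18 hours at 37 C, One-Glo was added and luminescence read after 30 minutes at room temperature.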

[10] = qHTS assay to identify small molecule agonists of the estrogen related receptor signaling pathway with the pleiotropic PPARgamma coactivator (PGC) from Tox21 10K library (AID 1224842); note: nearly all actives have a fitted effect of over 15% in size
Method in brief: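 PGC/ERR reporter cells (NTP line) were seeded 2,000 per well, rested 6 h at 37 C/5% CO2, then pin-dosed with compounds in DMSO for 18 h at 37 C; luciferase read by One-Glo luminescence after 30 min at room temperature.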

[11] = qHTS assay to identify small molecule antagonists of the estrogen related receptor (ERR) signaling pathway from Tox21 library (AID 1224848); note: nearly all actives have a fitted effect of over 50% in size
Method in brief: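 Cells: ERR line, 2,000/well; 6 h preincubation 37 C/5% CO2. Cpd in DMSO via pin tool; 18 h, 37 C. ONE-Glo, 30 min RT, luminescence.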

[12] = qHTS assay to identify small molecule agonists of the estrogen related receptor (ERR) signaling pathway from Tox21 library (AID 1224849; calls by dose curve; note: nearly all actives have a fitted effect of over 15% in size); settings: ERR reporter cell line, ONE-Glo luciferase, 18 h
Method in brief: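 ERR reporter cell line (NTP) seeded, rested 6 h at 37 C/5% CO2, then pinned with Tox21 compounds in DMSO. After 18 h at 37 C, ONE-Glo luciferase luminescence was read following 30 min at room temperature.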

[13] = target: Acetylcholinesterase (Homo sapiens) (UniProt P22303); experiment: Acetylcholinesterase (AChE) small molecule antagonists: colormetric cell-based qHTS assay (AID 1347395; calls by dose curve; note: nearly all actives have a fitted effect of over 30% in size)
Sequence of Acetylcholinesterase (Homo sapiens) (P22303 whole entry, looked up): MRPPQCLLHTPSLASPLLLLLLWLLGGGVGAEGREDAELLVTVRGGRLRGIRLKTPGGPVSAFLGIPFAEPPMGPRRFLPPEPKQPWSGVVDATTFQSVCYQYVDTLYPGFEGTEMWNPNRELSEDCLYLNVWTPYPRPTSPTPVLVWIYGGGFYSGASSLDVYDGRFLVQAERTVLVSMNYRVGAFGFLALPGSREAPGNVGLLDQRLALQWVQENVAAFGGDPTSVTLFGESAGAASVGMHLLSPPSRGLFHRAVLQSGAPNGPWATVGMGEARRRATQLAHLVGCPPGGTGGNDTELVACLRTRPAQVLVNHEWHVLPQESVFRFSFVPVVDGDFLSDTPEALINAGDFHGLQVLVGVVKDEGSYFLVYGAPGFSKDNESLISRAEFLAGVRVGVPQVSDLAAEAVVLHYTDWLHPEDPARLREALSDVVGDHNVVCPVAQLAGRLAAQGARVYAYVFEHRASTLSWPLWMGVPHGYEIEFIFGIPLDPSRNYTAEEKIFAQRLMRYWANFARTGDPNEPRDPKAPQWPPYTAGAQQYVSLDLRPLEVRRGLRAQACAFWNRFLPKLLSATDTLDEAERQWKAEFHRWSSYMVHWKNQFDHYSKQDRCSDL
Method in brief: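 Cells (SH-SY5Y, 2,000 per well) are seeded and left overnight at 37 C. Compound is added for 30 min, then DTNB and acetylthiocholine for a further 90 min at 37 C before absorbance-based thiocholine detection.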

[14] = target: Acetylcholinesterase (Homo sapiens) (UniProt P22303); experiment: Acetylcholinesterase (AChE) small molecule antagonists: enzyme-based qHTS assay (AID 1347397; calls by dose curve; note: nearly all actives have a fitted effect of over 55% in size); settings: Potency: AChE enzyme activity inhibition; outcome: AChE enzyme activity inhibition
Method in brief: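 Recombinant human AChE, dispensed at 50 mU/mL, was preincubated with Tox21 10K compounds or DMSO vehicle for 30 min at room temperature. DTNB plus acetylthiocholine was then added, and thiocholine was measured colorimetrically after a further 10 min.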

[15] = target: Acetylcholinesterase (Homo sapiens) (UniProt P22303); experiment: Acetylcholinesterase (AChE) small molecule antagonists: fluorescence cell-based qHTS assay (AID 1347398; calls by dose curve; note: nearly all actives have a fitted effect of over 50% in size); settings: Potency: AChE activity; outcome: AChE activity
Method in brief: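 Human SH-SY5Y cells were plated overnight at 37 C, exposed to compound for 30 min at 37 C, 5% CO2, then given acetylthiocholine plus Thiolite Green for 40 min at room temperature; thiocholine fluorescence (Ex/Em 490/520 nm) reports endogenous AChE activity.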
% is set by controls: 0 for no effect and ±100 for the full control effect.

Cn1cnc(CCN)c1
inactive: Potency [1] | Potency [2] | Potency [3] | Potency [4] | Potency [5]

NNC(=O)c1ccc(O)cc1
inactive: Potency [1] | Potency [2] | Potency [3] | Potency [4]

C[C@@H]1O[C@H](C[N+](C)(C)C)C[C@H]1O
inactive: Potency [1] | Potency [2] | Potency [3] | Potency [4]

C[N+]1(C)CCOC(O)(c2ccc(-c3ccc(C4(O)C[N+](C)(C)CCO4)cc3)cc2)C1 (centres undefined)
inactive: Potency [1] | Potency [2] | Potency [3] | Potency [4] | Potency [5]

N[C@@H](Cn1oc(=O)[nH]c1=O)C(=O)O
inactive: Potency [1] | Potency [2] | Potency [3] | Potency [4] | Potency [5]

CC(=O)NCCc1c[nH]c2ccccc12
inactive: Potency [1] | Potency [2] | Potency [3] | Potency [4] | Potency [5]

CCn1cc(C(=O)O)c(=O)c2ccc(C)nc21
inactive: Potency [1] | Potency [2] | Potency [6] | Potency [3] | Potency [4] | Potency [5] | Potency [7] | Potency [8] | Potency [9] | Potency [10] | Potency [11] | activity change, positive = activation ([12]; at 42.5 µM (top of the series)) 4.67% | activity change, positive = activation ([12]; at 92.4 µM (top of the series)) 4.5% and 0.305% | Potency [13] | Potency [14] | Potency [15]

O=C(O)Cc1cnc[nH]1
inactive: Potency [1] | Potency [2] | Potency [3] | Potency [4] | Potency [5]
